# Laboratory results from PubChem BioAssay (NCI).
# This is part of a sample that, as a whole, favours compounds with a hit. Of some 83,000 tested, about 20% had one in any assay.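 Negative percent growth values reflect cell death: -40 means 40% of the cells present at the start died, and -100 means all died.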 Values without a mark were called inactive. Active and inactive are the calls of the source. How the source made its calls: active means growth percent below 10; inactive means the rest.
# What was measured:
# Experiment in all cases: NCI-60 one-dose screen, 48 h (100 = growth as untreated, 0 = no growth, -100 = all killed)
# Conditions in all cases: 10 µM
# NCI-H23 lung = test system: NCI-H23 lung
# NCI-H226 lung = test system: NCI-H226 lung
# NCI-H322M lung = test system: NCI-H322M lung
# HOP-62 NSCLC = test system: HOP-62 NSCLC
# NCI-H460 lung = test system: NCI-H460 lung
# HOP-92 NSCLC = test system: HOP-92 NSCLC
# NCI-H522 lung = test system: NCI-H522 lung
# A549/ATCC NSCLC = test system: A549/ATCC NSCLC
# 786-0 renal = test system: 786-0 renal
# COLO 205 colon = test system: COLO 205 colon
# DU-145 prostate = test system: DU-145 prostate
# K-562 leukemia = test system: K-562 leukemia
# MALME-3M melanoma = test system: MALME-3M melanoma
# MDA-MB-231 breast = test system: MDA-MB-231 breast
# RXF 393 renal = test system: RXF 393 renal
# SF-268 CNS = test system: SF-268 CNS
# SF-295 CNS = test system: SF-295 CNS
# SF-539 CNS = test system: SF-539 CNS
# UACC-257 melanoma = test system: UACC-257 melanoma
# M14 melanoma = test system: M14 melanoma
SMILES,growth (NCI-H23 lung),growth (NCI-H226 lung),growth (NCI-H322M lung),growth (HOP-62 NSCLC),growth (NCI-H460 lung),growth (HOP-92 NSCLC),growth (NCI-H522 lung),growth (A549/ATCC NSCLC),growth (786-0 renal),growth (COLO 205 colon),growth (DU-145 prostate),growth (K-562 leukemia),growth (MALME-3M melanoma),growth (MDA-MB-231 breast),growth (RXF 393 renal),growth (SF-268 CNS),growth (SF-295 CNS),growth (SF-539 CNS),growth (UACC-257 melanoma),growth (M14 melanoma)
Fc1ccc(-c2cc(C(Cl)Cl)no2)cc1,95.5%,87.2%,93.4%,98.2%,101%,99.4%,114%,122%,110%,115%,100%,128%,93.3%,95.1%,103%,100%,97.1%,106%,120%,89.3%
CCN(CC)CCOC(=O)c1ccc(N=Nc2ccc(O)c(OC)c2)cc1,94.5%,90.4%,90.9%,98.8%,110%,94.6%,63.8%,91.1%,95.9%,107%,108%,95.3%,97%,110%,89.4%,94.7%,101%,96.4%,96.5%,103%
COc1ccc(C2C=C(c3ccc(OC)c(OC)c3)N=C3SC=CN32)c(Br)c1 (stereo not given),89.3%,70.7%,87.5%,103%,87.5%,77.5%,60.8%,82.3%,92.3%,94.8%,82.7%,8.77% (active),88.7%,78%,98.5%,90.4%,74.9%,87.1%,97.3%,55.9%
COCCOC(=O)NC(=O)Nc1ccc(/C(=N/O)c2ccc(Cl)cc2)cc1,29.2%,33.3%,30.5%,19.2%,7.81% (active),44.6%,-38.3% (active),15.4%,22.3%,-42.6% (active),4.9% (active),6.7% (active),90%,12.8%,-13.1% (active),43.2%,-8.84% (active),1.64% (active),71.6%,3.73% (active)
O=C(NCCCl)c1cc(Cl)cc(Cl)c1,103%,102%,98.2%,109%,113%,109%,92.8%,90.7%,102%,112%,111%,101%,97.8%,121%,114%,112%,92.4%,101%,91.8%,116%
Cc1cc(/C=C2\SC(=Nc3ccccc3)N(C3CCCC3)C2=O)c(C)n1-c1ccc(Cl)cc1,-19.8% (active),-66.6% (active),-55% (active),-69.6% (active),-57.4% (active),-74.2% (active),-66.8% (active),-27.5% (active),-85.1% (active),-94.5% (active),-79.1% (active),-22.8% (active),-72.8% (active),-53% (active),-90.2% (active),-47.5% (active),-70.3% (active),-70.8% (active),-70.8% (active),-69.9% (active)
COc1ccc(-c2nsc3c2NC(=O)CC3c2ccc(Cl)cc2)cc1 (stereo not given),83.9%,84.4%,83.5%,92.6%,94.8%,73.3%,68.1%,76.6%,84.2%,93.8%,98.4%,66.6%,78%,94.9%,105%,97.2%,79.2%,92.5%,82.5%,84.4%
CNC(=O)c1cc(Oc2ccc(NC(=O)Nc3ccc(Cl)c(C(C)(C)C)c3)c(F)c2)ccn1,19.7%,36.2%,107%,64.4%,48.8%,75.9%,28.7%,37.4%,79%,19.6%,60.8%,19%,0.423% (active),48.4%,90%,59.1%,24.5%,46.6%,20.7%,22.4%
COc1cc(-c2nc3ccccc3[nH]2)ccc1OCc1nnc(-c2ccc(Br)cc2)o1,95.8%,121%,88.8%,106%,82.2%,92.6%,93.9%,90.2%,90.2%,91.2%,84.8%,57.3%,67.4%,76.2%,87%,96.8%,102%,110%,97%,91.9%
COc1ccc(S(=O)(=O)Nc2cc(/C=C\c3cc(OC)c(OC)c(OC)c3)ccc2OC)cc1,27.6%,11.8%,23.8%,48.7%,5.27% (active),12.7%,-27.9% (active),18%,19%,-59.2% (active),-12.8% (active),11.1%,50%,7.83% (active),16.4%,9.24% (active),13%,-13% (active),47.7%,8.41% (active)
CCCN(CCC)CCCNC(=O)c1cc2c(-c3ccc(OC)c(OC)c3)nn(C)c2s1,11.6%,37.5%,22%,34.5%,8.52% (active),-7.72% (active),-17% (active),9.14% (active),29.5%,90.1%,13%,6.33% (active),27.6%,21.8%,-2.45% (active),14.5%,35%,10.9%,7.46% (active),9.55% (active)
N#C/C(=C/c1cc([N+](=O)[O-])ccc1Cl)C(N)=O,98.4%,94.4%,97.2%,94.8%,110%,87.8%,87.7%,106%,104%,117%,92.7%,38.8%,99%,111%,99.2%,96.4%,98.1%,101%,97.8%,88.8%
COc1ccc(-c2nc(-c3nc4ccc(C)cc4[nH]3)c3ccccn23)cc1,69.3%,57.9%,50.3%,52%,52.1%,-2.51% (active),38.8%,24.2%,78.3%,61.1%,52.2%,20.4%,85.3%,32.9%,66.5%,45%,8.6% (active),82.4%,57.6%,46.5%
O=C1CC[C@@H](C(=O)N[C@H]2CSSC[C@@H](C(=O)N/C=C/c3ccc(O)cc3)NC(=O)[C@H](Cc3ccccc3)NC(=O)[C@@H]3CCCN3C(=O)[C@@H]3CCCN3C2=O)N1,96.5%,93.5%,108%,78.2%,102%,99.2%,87.4%,85.2%,118%,102%,106%,93.9%,115%,98.9%,96.9%,107%,99.5%,96.6%,95.4%,94.5%
CCc1ccc(Nc2cc(C)nc3nc(C)nn23)cc1,3.75% (active),62.1%,61.7%,26.8%,-43.3% (active),-3% (active),-14.6% (active),-17.6% (active),34.8%,-96.4% (active),29.5%,-24.3% (active),-90.2% (active),-58.3% (active),-66.5% (active),37.8%,33.1%,0.337% (active),-84.8% (active),-93.6% (active)
